# Assay outcomes (PubChem BioAssay)
# GRP78 ERSR act = ER stress response induction in glioma | U87-MG GRP78 promoter luciferase reporter, 16 h | Potency, µM, inactives show top-dose activation, actives largely listed as activators | 420,000 tested, 0.02% active; note: potency is the fitted concentration of half-maximal effect; series mostly up to about 76 µM; % of control where 0% means no effect; nearly all actives have a fitted effect of over 35% in size
#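 Stably transfected U87-MG glioma cells carrying a GRP78-based luciferase sensor; 16 h compound incubation. Luminescence end-point read 10 min after Bright-Glo addition at room temperature.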
# rTrxR1 inhibitor = blocks rat thioredoxin reductase 1 | O89049 | recombinant rTrxR1, NADPH fluorescence consumption, selenite substrate | Potency, µM (titrated, usually from 114 µM), without a hit: at the top dose activity change, negative = inhibition, hits mostly inhibitors | 390,000 tested, 1% active; note: potency is the fitted concentration of half-maximal effect; % is set by controls: 0 for no effect and ±100 for the full control effect; nearly all actives have a fitted effect of over 65% in size
#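 Rat TrxR1 (90 nM in the dispensed reagent) was pre-reduced with 400 uM NADPH for 5 min at room temperature, then incubated with compound for 15 min. After 400 uM selenite was added, NADPH fluorescence (Ex 340/Em 450 nm) was followed for 8 min.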
# mIDH1 inhibitor = blocks human mutant IDH1 R132H enzyme; O75874; IDH1-R132H enzyme, NADPH consumption, diaphorase/resazurin fluorescence; Potency, µM (top dose mostly 76.6 µM), inactives show at the top dose activity change, negative = inhibition, actives largely listed as inhibitors; 390,000 tested, 0.093% active; note: potency is the fitted concentration of half-maximal effect; % is set by controls: 0 for no effect and ±100 for the full control effect; nearly all actives have a fitted effect of over 65% in size
# Target sequence (O75874 whole entry R132H, stated change not applied): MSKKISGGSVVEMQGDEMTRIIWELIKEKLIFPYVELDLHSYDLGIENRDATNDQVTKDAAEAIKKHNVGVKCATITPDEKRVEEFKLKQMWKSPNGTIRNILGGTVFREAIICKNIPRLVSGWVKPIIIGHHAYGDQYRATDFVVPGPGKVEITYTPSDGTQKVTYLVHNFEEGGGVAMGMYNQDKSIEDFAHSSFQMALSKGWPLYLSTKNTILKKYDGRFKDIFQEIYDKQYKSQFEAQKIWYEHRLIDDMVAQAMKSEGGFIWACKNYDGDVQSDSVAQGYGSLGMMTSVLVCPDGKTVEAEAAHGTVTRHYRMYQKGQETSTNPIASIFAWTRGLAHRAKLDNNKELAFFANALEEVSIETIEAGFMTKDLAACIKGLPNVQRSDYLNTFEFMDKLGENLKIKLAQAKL
#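 IDH1-R132H (0.5 ug/mL) preincubated 30 min with compound, then NADPH (0.016 mM) and alpha-KG (2 mM) added; 80 min at RT, pH 7.5. Remaining NADPH coupled via diaphorase/resazurin to fluorescence (540/590 nm); concentration-response curves normalized to no-enzyme control.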
# TrxR1 substrate = is turned over as a substrate by rat TrxR1. Potency, µM (series often up to 114 µM), inactives show at the top dose activity change, negative = substrate turnover. AID 588456. 390,000 tested, 0.01% active. O89049. purified TrxR1 substrate turnover, NADPH consumption readout; note: potency is the fitted concentration of half-maximal effect; % is set by controls: 0 for no effect and ±100 for the full control effect; nearly all actives have a fitted effect of over 50% in size
#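 Rat TrxR1, dispensed at 90 nM, was prereduced with 400 uM NADPH (final) for 5 min at ~22 deg C, then incubated with compound 15 min before 400 uM selenite. A first-read NADPH fluorescence drop versus no-compound background flagged substrates.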
# 12-LOX inh = inhibitors of human 12S-lipoxygenase ALOX12; P18054; purified 12hLO, xylenol orange hydroperoxide absorbance; Potency, µM (highest dose often 108 µM), without a hit: top-dose activity change, negative = inhibition, most hits filed as inhibitors; 580,000 tested, 1.1% active; AID 1671190; note: potency is the fitted concentration of half-maximal effect; % is set by controls: 0 for no effect and ±100 for the full control effect
#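 Hydroperoxide product was detected by ferrous iron/xylenol orange as the 573 to 405 nm absorbance ratio. Arachidonic acid at 40 uM (final) was turned over for 30 min at room temperature by 150 nM human 12hLO, pH 7.0 Hepes buffer, after 15 min compound preincubation.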
# Apoferritin bind = candidate novel general anesthetic via apoferritin binding | P02791 | apoferritin/1-aminoanthracene competitive binding, fluorescence | Potency, µM (top dose mostly 77.5 µM), inactives show top-dose activity change, negative = displacement, usual class: inhibitors | 350,000 tested, 0.074% active | AID 485281; note: potency is the fitted concentration of half-maximal effect; % is set by controls: 0 for no effect and ±100 for the full control effect; nearly all actives have a fitted effect of over 20% in size
# Target sequence (P02791 2-175 limits assumed): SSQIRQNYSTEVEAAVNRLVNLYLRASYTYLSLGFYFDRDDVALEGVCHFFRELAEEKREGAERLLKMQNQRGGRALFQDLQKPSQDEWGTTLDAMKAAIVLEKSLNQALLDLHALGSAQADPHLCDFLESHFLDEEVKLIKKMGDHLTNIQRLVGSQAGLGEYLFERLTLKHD
#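 In PBS, apoferritin at 10 uM is loaded with 1-AMA from a 50% saturated solution. After 10 min of compound exposure at ambient temperature, reduced 535 nm fluorescence indicates probe displacement.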
# Resorufin autofl = interferes with resorufin fluorescence in IDH1 counter-screen. Resorufin detection reagent fluorescence interference, cell-free. 750 tested, under 10 active. AID 623980. shares compounds with mIDH1 inhibitor. inhibition of signal, % at 51.2 µM;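 note: 0% = wells with normal resorufin and full inhibition = wells lacking resorufin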
# IDH1 WT = inhibits human wild-type IDH1, mutant selectivity check | shares compounds with mIDH1 inhibitor | WT IDH1 enzyme, NADPH diaphorase/resazurin fluorescence | Potency, µM (highest dose often 115 µM), for the others: at the highest dose activity change, negative = inhibition, usual class: inhibitors | 750 tested, 9% active | AID 623995;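 note: potency is the fitted concentration of half-maximal effect; 0% = full WT IDH1 enzyme control and full inhibition = no enzyme wells; nearly all actives have a fitted effect of over 55% in size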
# Target sequence (O75874 whole entry, looked up): as the sequence (O75874 whole entry R132H, stated change not applied) above, with H132R counted along it
# IDH1 R132H conf = mutant IDH1 (human) inhibition, confirmed. AID 624002. IDH1 R132H enzyme, NADPH diaphorase/resazurin fluorescence. Potency, µM (doses to about 76.6 µM), inactives show at the highest dose activity change, negative = inhibition, most hits filed as inhibitors. shares compounds with mIDH1 inhibitor. 750 tested, 83% active; note: potency is the fitted concentration of half-maximal effect; nearly all actives have a fitted effect of over 50% in size
# * marks the source's active call; other numbers are inactive results; ? = inconclusive; . = no result given; [ ] = another dose, or the depositor's remark. This is a sample that favours compounds with a hit; in the whole collection about 1.7% have one here. Calls come from the whole dose curve; as a rule, active = well fitted curve in the direction sought with a large enough effect; inconclusive = small, poorly fitted or top-dose-only effect, or another doubt; inactive = no such curve, though single readings can be large; an effect the other way counts as inactive or inconclusive.
SMILES,GRP78 ERSR act,rTrxR1 inhibitor,mIDH1 inhibitor,TrxR1 substrate,12-LOX inh,Apoferritin bind,Resorufin autofl,IDH1 WT,IDH1 R132H conf
COc1ccc2c(C(=O)c3ccc(C)cc3)n(Cc3ccc(C(N)=O)cc3)[n+]([O-])c2c1,1%,10%,?,3%,?,.,4,-19%,16µM*
N#Cc1cccc(-c2cn3c(n2)N(C(=O)c2ccsc2)CCC3)c1,.,.,.,.,49%,.,.,.,.
COc1ccc(/C=C/C(=O)Nc2nc(-c3cccs3)ns2)cc1OC,-6%,36%,-3%,14%,-9%,172%,.,.,.
CCN(CC)C(=O)c1sc2c(c1C)c(=O)n(CCc1ccccc1)c(=O)n2Cc1cccc(Cl)c1,-1%,16%[57.1 µM],32µM*,5%[57.1 µM],-20%,100%,-6,3%,11µM*
CCOc1ccc(C)cc1S(=O)(=O)n1ccnc1CC,.,.,.,.,-4%,.,.,.,.
CC(C)c1ccc(NC(=O)Nc2nc(C(N)c3ccccc3Cl)cs2)cc1 (centres undefined),-10%,.,.,.,-12%,.,.,.,.
Cc1cc(C)cc(N(CC(=O)NC2CCCCC2)C(=O)c2ccc(C)s2)c1,-3%,10%,?,8%,-15%,?,3,2%,20µM*
FC(F)(F)c1cccc(Nc2c3c(nc4ccc(Cl)cc24)CCC3)c1,-3%,0%,?,-1%,-26%,?,3,2%,?
COC[C@@H]1CN(C(=O)c2ccnc(C)c2)C[C@H]1c1nc(C2CC2)no1,.,.,.,.,14%,.,.,.,.
CCOC(=O)C(=O)NCc1ccc(/C=C2/N=C(C)C(C(=O)OCC)=C2O)o1,-3%,?,-3%,1%[57.1 µM],-26%,-7%,.,.,.
Clc1ccccc1C1(c2ccnc(NCc3ccccc3)n2)CCNCC1,.,.,.,.,2%,.,.,.,.
CC(=O)OCC(=O)[C@@]12OC3(CCCC3)O[C@@H]1C[C@H]1[C@@H]3CCC4=CC(=O)C=C[C@]4(C)[C@@]3(F)[C@@H](O)C[C@@]12C,-1%,12%,14µM*,4%,-9%,-17%,4,-11%,7.1µM*
CCN(C(=O)c1cc2c(=O)[nH]c3ccc(C)cc3c2s1)c1cccc(C)c1,3%,-6%,21µM*,11%,-53%,-10%,-3,10%,22µM*
COC(=O)c1ccc(NC2=C(Cl)C(=O)OC2OC(=O)c2ccccc2)cc1 (centres undefined),-4%,-12%,3%,-2%,18%,-9%,.,.,.
CC(=O)c1[nH]c(C)c(C(=O)N2CCCC(O)(CNC(=O)N(C)C)CC2)c1C (centres undefined),.,.,.,.,12%,.,.,.,.
O=C(CN1CCN(c2ccc([N+](=O)[O-])cc2)CC1)c1ccccc1,1%,?,6%,9%[57.1 µM],?,-18%,.,.,.
CS(=O)(=O)N(Cc1cccnc1)C1CN(C(=O)c2cc3ccccc3[nH]2)C1,.,.,.,.,38%,.,.,.,.
CSc1nn(Cc2ccc(C)cc2)c(N)c1S(=O)(=O)c1ccccc1,-2%,14%,32µM*,-9%,-8%,-18%,2,-2%,10µM*
O=C(Nc1cccc(Cl)c1)OCCOCCOC(=O)Nc1cccc(Cl)c1,-2%,3%,7%,-5%,-4%,.,.,.,.
O=C(Nc1nnc(SCc2ccc(F)cc2)s1)c1ccc2ncsc2c1,-2%,11%,52µM*,12%,?,-21%,-2,-16%,50µM*
Oc1c(CN2CCOCC2)cc(-c2ccccc2)cc1CN1CCOCC1,-2%,4%[57.1 µM],-2%,8%[57.1 µM],0%,-4%,.,.,.
CCOC(=O)C1=C(C)NC(=O)CC1c1ccccc1 (centres undefined),-4%,-9%[57.1 µM],9%,-6%[57.1 µM],-1%,4%,.,.,.
COc1ccc(C2=Nn3c(nnc3-c3ccccc3OC)SC2)cc1OCC1CC1,-7%,-9%,.,-12%,35µM*,.,-2,-1%,45µM*
CCn1c(SCC(=O)NC(C)c2ccccc2C)nnc1C1CC1 (centres undefined),.,.,.,.,1%,.,.,.,.
O=[S+]([O-])(c1ccccc1)N1CC(Oc2ccc(F)cc2F)C1,.,.,.,.,4%[6.33 µM],.,.,.,.
SMILES,GRP78 ERSR act,rTrxR1 inhibitor,mIDH1 inhibitor,TrxR1 substrate,12-LOX inh,Apoferritin bind,Resorufin autofl,IDH1 WT,IDH1 R132H conf
O=C(O)COc1ccccc1C(Nc1ccccn1)c1cc(Cl)c2cccnc2c1O (centres undefined),-2%,?,-5%,-5%[11.4 µM],?,-8%,.,.,.
CCc1ccc2c(c1)C(NC(C)=O)C(=O)N2CCN1CCOCC1 (centres undefined),-2%,6%,46µM*,2%,45µM*,5%,-1,?,25µM*
COc1cccc(C2c3c(-c4cc(Cl)c(C)cc4O)n[nH]c3C(=O)N2Cc2cccnc2)c1 (centres undefined),8%,17%,?,4%,399%,?,-1,1%,16µM*
COc1ccc(NC2=C(c3ccccc3)C(=O)c3ccccc32)cc1Cl,-4%,17%,?,4%,-11%,-22%,-6,-1%,7.1µM*
O=C(CN1C(=O)NC(c2ccccc2Cl)C2=C1COC2=O)Nc1ccccc1C(F)(F)F (centres undefined),.,.,.,.,-10%,.,.,.,.
Nc1ccc(/C=C/c2ccccc2)cc1,.,.,.,.,1%,.,.,.,.
Cc1c(-c2ccccc2)oc2c(C(=O)N3CCC(C)CC3)cccc2c1=O,.,.,.,.,-9%,.,.,.,.
Cc1cccc(-n2c(SCC(=O)Nc3ccccc3Cl)nc3n[nH]c(C)c3c2=N)c1,-7%,22%[57.1 µM],?,2%[57.1 µM],-3%,-23%,-9,-2%,25µM*
